Inconclusive results are not listed. Where a call stands in place of a potency, no number is given. Active and inactive are the calls of the source. Unless noted, the call rests on the fitted dose curve; in most records, active means well fitted curve in the direction sought with a large enough effect; inconclusive means small, poorly fitted or top-dose-only effect, or another doubt; inactive means no such curve, though single readings can be large; an effect the other way counts as inactive or inconclusive. Numbered stars: 1 amine (or outer) side, 2 acyl side, 3 side chain; on linkers, the order of the positions; unused ones are H or OH. Bridge positions count the residues as written; N and C are the ends. Square brackets hold non-standard residues; d marks the D form. Peptide text beside a SMILES is read from it. I, II: the chains in the order shown. Actinocin(9to1) = Cc1c2oc3c(C)ccc(C(=O)[*:1])c3nc-2c(C(=O)[*:2])c(N)c1=O; NMeV = CN[C@H](C(=O)O)C(C)C; Sar = CNCC(=O)O

Experiment [1] deals with Pyruvate kinase (Leishmania mexicana) (UniProt Q27686). Put plainly: qHTS Validation Assay for Inhibitors of Leishmania Mexicana Pyruvate Kinase (AID 945). In short, it runs like this: (§1)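 Luminescent ATP detection (PKLight) after a 1 h room-temperature reaction of 0.2 nM LmPYK E451W mutant with 0.5 mM PEP and 0.1 mM ADP at pH 7.2. Activity is normalized to DMSO-only control wells.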
Background: Quantitative high-throughput screening tests each substance at several concentrations.

For experiment [2], the target named is Pyruvate kinase PKM (Homo sapiens) (UniProt P14618). The experiment can be described thus: qHTS Assay for Activators of Human Muscle Pyruvate Kinase (AID 954; active means well fitted curve in the direction sought with a large enough effect, not every such curve was filed as active). In short, it runs like this: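 ATP production by PKM2 detected via luciferase luminescence after 1 h room-temperature reaction (0.1 nM enzyme, PEP at Km 0.5 mM, ADP 0.1 mM, pH 7.2 imidazole buffer). Inhibition scaled to no-enzyme control; activation referenced to 0.3 nM enzyme wells.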
Sequence of Pyruvate kinase PKM (Homo sapiens) (P14618 whole entry, looked up): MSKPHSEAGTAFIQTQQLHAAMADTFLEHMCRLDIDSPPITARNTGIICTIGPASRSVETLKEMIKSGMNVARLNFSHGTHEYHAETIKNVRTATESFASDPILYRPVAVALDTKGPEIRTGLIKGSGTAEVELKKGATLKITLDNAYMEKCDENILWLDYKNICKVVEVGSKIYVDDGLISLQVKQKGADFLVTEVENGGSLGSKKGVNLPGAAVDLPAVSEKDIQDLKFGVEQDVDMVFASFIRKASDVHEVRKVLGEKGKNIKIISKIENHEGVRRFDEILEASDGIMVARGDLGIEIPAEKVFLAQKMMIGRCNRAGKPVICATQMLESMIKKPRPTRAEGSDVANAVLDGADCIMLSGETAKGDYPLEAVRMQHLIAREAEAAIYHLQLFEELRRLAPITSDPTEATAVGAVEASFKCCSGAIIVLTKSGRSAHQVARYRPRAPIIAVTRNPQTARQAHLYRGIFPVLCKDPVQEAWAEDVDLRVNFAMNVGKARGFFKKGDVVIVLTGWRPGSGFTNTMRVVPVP

A short description of experiment [3]: MultiTox-Fluor Cytotoxicity Assay - LYMP1-001 - Dead Cells (AID 946). Further: potency means the concentration at half of the fitted maximal effect. In short, it runs like this:
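Cytotoxicity as increased dead-cell protease fluorescence (bis-AAF-R110, 485/520 nm), read 60 min after MultiTox-Fluor reagent. Human lymphoblastoid line exposed 16 h; Hill-fitted AC50, with DMSO as 0% and 15 uM tetraoctylammonium bromide as 100%.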

A short description of experiment [4]: MultiTox-Fluor Cytotoxicity Assay - LYMP1-002 - Dead Cells (AID 960). Further: potency means the concentration at half of the fitted maximal effect; nearly all actives have a fitted effect of over 60% in size. The essentials: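 Concentration-dependent increases in membrane-leaked protease activity are quantified in LYMP1-002 cells after 16 hr treatment; values are normalized against DMSO and tetraoctylammonium bromide (15 uM) controls and AC50 derived by Hill modeling.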
Experiment [5] is described as follows: MultiTox-Fluor Cytotoxicity Assay - LYMP1-003 - Dead Cells (AID 961). Further: potency means the concentration at half of the fitted maximal effect; nearly all actives have a fitted effect of over 70% in size. The essentials:
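Dead-cell protease release, detected as bis-AAF-R110 fluorescence at 485/520 nm, was measured in LYMP1-003 cells after 16 h compound treatment at 37 C. AC50 values came from Hill-modeled qHTS curves normalized to DMSO (0%) and 15 uM tetraoctylammonium bromide (100%).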

The nature of experiment [6]: Cell Viability - LYMP1-003 - Assay at 40 hr (AID 964). Further: potency means the concentration at half of the fitted maximal effect; nearly all actives have a fitted effect of over 60% in size. The essentials: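 Acute toxicity is scored as a concentration-dependent loss of intracellular ATP in LYMP1-003 cells (2500/well, complete medium) after 40 hr at 37 C, measured by CellTiter-Glo luminescence; AC50 values derive from standard Hill modelling.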
Experiment [7] in a line: Confirmation and Secondary Assay for Modulators of Hemoglobin Beta Chain Splicing at IVS2 705 locus (AID 930).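 Further: HeLa cells stably expressing the EGFP-705 splicing reporter; GFP fluorescence per well restored by corrected splicing of the IVS2-705 intron in EGFP; series mostly up to about 46 µM.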 In short, it runs like this:
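Read-out: total peak GFP fluorescence per well (488 nm excitation, 500-520 nm emission) by laser-scanning cytometry. Cells: HeLa EGFP-705 splicing reporter, 2 days compound exposure in Optimem/2% FCS.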

Experiment [8] addresses Muscarinic acetylcholine receptor M1 (Rattus norvegicus) (UniProt P08482). Put plainly: qHTS Assay for Antagonists of Acetylcholine Muscarinic M1 Receptor: Kinetic Measurement of Intracellular Calcium Response (AID 943).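 Further: Fluo-4 calcium signal as peak divided by basal fluorescence over 4 min; series mostly up to about 35 µM; nearly all actives have a fitted effect of over 75% in size.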 The essentials:
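Quantitative HTS in CHO-M1 (rat receptor) cells: 10 min compound exposure ahead of 100 nM carbachol, Fluo-4 fluorescence followed 4 min, value expressed as peak-to-basal ratio.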

For experiment [9] the target is unchanged. Put plainly: qHTS Assay for Antagonists of Acetylcholine Muscarinic M1 Receptor: Measurement of IP-One Response (AID 944). Further: nearly all actives have a fitted effect of over 75% in size. Further: potency means the concentration at half of the fitted maximal effect. In short, it runs like this: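 Antagonism was measured as loss of carbachol-driven (EC80) IP1 accumulation in CHO cells carrying rat M1, using a homogeneous IP-One TR-FRET kit read at 620 and 665 nm.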
Experiment [10] can be described thus: MultiTox-Fluor Cytotoxicity Assay - LYMP1-003 - Live Cells (AID 962).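 Further: cells exposed to compound for 16 hours at 37 °C; cytotoxic hits lower the live-cell protease signal.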 The essentials:
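Human lymphoblastoid line LYMP1-003 in complete culture medium, treated 16 hr with titrated compounds. Viable cells quantified via cell-permeant GF-AFC substrate fluorescence; AC50 derived by Hill fitting.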

The target of experiment [11] is Pyruvate kinase (Leishmania mexicana) (UniProt Q27686). Put plainly: qHTS Validation Assay for Activators of Leishmania Mexicana Pyruvate Kinase (AID 959). In short, it runs like this: as §1

Sequence of Muscarinic acetylcholine receptor M1 (Rattus norvegicus) (P08482 whole entry, looked up): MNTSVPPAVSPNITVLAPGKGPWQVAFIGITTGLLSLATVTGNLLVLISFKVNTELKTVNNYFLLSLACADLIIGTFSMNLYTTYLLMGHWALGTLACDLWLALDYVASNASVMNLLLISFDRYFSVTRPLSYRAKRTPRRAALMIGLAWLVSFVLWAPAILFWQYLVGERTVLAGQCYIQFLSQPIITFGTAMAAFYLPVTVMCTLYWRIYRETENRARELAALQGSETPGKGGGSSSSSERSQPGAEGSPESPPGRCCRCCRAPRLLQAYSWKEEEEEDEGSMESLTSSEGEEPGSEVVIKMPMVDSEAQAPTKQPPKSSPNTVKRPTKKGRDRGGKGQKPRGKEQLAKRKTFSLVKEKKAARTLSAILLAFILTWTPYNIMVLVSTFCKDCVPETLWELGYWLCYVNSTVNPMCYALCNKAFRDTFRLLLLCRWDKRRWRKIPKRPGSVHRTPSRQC

On to `CN1CCC[C@@H]1c1cccnc1`, for which the call in experiment [1] and in experiment [2] was inactive.
Consider `CCCn1c(=O)[nH]c(=O)c2[nH]cnc21`, for which the outcome in experiment [1] and in experiment [2] was inactive.
Consider `Cc1c2oc3c(C)ccc(C(=O)N[C@@H]4C(=O)N[C@H](C(C)C)C(=O)N5CCC[C@H]5C(=O)N(C)CC(=O)N(C)[C@@H](C(C)C)C(=O)O[C@@H]4C)c3nc-2c(C(=O)N[C@@H]2C(=O)N[C@H](C(C)C)C(=O)N3CCC[C@H]3C(=O)N(C)CC(=O)N(C)[C@@H](C(C)C)C(=O)O[C@@H]2C)c(N)c1=O` (I: T[dV]P[Sar][NMeV] / II: T[dV]P[Sar][NMeV]; ester I:1-I:C, II:1-II:C; linker I:N-II:N via Actinocin(9to1)), for which the Potency in experiment [3] was 12.6 nM (active); in experiment [4] it was 25.1 nM (active); in experiment [5] it was 50.1 nM (active); in experiment [6] it was 5 nM (active).
Consider `CN1[C@@H]2CC[C@H]1CC(OC(=O)c1c[nH]c3ccccc13)C2` (stereo partly drawn), for which the outcome in [1] and in experiment [2] was inactive.
On to `C[N+]1(CCCCC[N+]2(C)CCCC2)CCCC1`, for which the molecule was called inactive in experiment [7], in experiment [8], in [1] and in [2]. Moreover, in experiment [9], the Potency entry is “inactive”.
`Nc1cc(Cl)c(NC2=NCCN2)c(Cl)c1`: the Potency result in experiment [9] was “inactive”. Further, the molecule was classed as inactive in [1] and in experiment [2].
`COc1cc(-c2ccc(=O)[nH]n2)ccc1OC(F)F`: the outcome in experiment [8] and in experiment [1] was inactive.
Regarding `CC(C)NC[C@@H](O)COc1cccc2ccccc12`, the outcome in experiment [7] and in [2] was inactive. Moreover, the Potency result in experiment [9] is “inactive”.
As for `COc1ccc(CCN2CCC(Nc3nc4ccccc4n3Cc3ccc(F)cc3)CC2)cc1`, the result in experiment [7] was inactive.
`COc1cc(NS(C)(=O)=O)ccc1Nc1c2ccccc2nc2ccccc12`: in experiment [9], the Potency was 10000 nM (active). Further, in experiment [2], the result was inactive.
For the molecule `C1CCc2nnnn2CC1`, the result in experiment [7], in experiment [8], in experiment [1] and in [2] was inactive. Further, in [9], the Potency result was “inactive”.
Take `COc1ccc(C2C(=O)c3ccccc3C2=O)cc1`: the molecule was classed as inactive in experiment [7].
As for `CCCC1O[C@@H]2C[C@H]3[C@@H]4CCC5=CC(=O)C=C[C@]5(C)[C@H]4[C@@H](O)C[C@]3(C)[C@]2(C(=O)CO)O1` (stereo partly drawn), the molecule was classed as inactive in experiment [1] and in experiment [2].
Regarding `CCN(CC)CCOC(=O)C(c1ccccc1)C1CCCCC1` (stereo not drawn), the molecule was called inactive in [7].
For the molecule `Oc1cc(O)c2c(c1)O[C@H](c1ccc(O)c(O)c1)[C@H](O)C2`, the result in [8], in experiment [1] and in experiment [2] was inactive. Further, the Potency entry in experiment [9] was “inactive”.
With `CCCC(=O)Nc1ccc(OCC(O)CNC(C)C)c(C(C)=O)c1` (stereo not drawn), in [7], the molecule was classed as inactive.
In the case of `Cc1c(N(C)CS(=O)(=O)O)c(=O)n(-c2ccccc2)n1C`, the call in experiment [7] was inactive.
In the case of `CCN(CC)C(=O)N1CCN(C)CC1`, the call in experiment [7] was inactive.
For `O=C1CCC(c2ccc(-n3ccnc3)cc2)=NN1`, the result in experiment [8], in [1] and in [2] was inactive. For the same molecule, the Potency entry in [9] is “inactive”.
For the molecule `CC(C)COC(=O)OCN1C(=O)CN(CCN2CC(=O)N(COC(=O)OCC(C)C)C(=O)C2)CC1=O`, the Potency result in experiment [9] was “inactive”. Besides, the outcome in [1] and in experiment [2] was inactive.
`CNCCC=C1c2ccccc2CCc2ccccc21`: the result in experiment [7], in [1] and in [2] was inactive.
As for `CO/N=C1\CN(c2nc3c(cc2F)c(=O)c(C(=O)O)cn3C2CC2)CC1CN` (stereo not drawn), in experiment [7], the outcome was inactive.
Still for that read-out and setting: to `CC(CCc1ccccc1)NCC(O)c1ccc(O)c(C(N)=O)c1` (stereo not drawn) belongs “inactive”.
For `Oc1ccc(Cl)cc1Sc1cc(Cl)ccc1O`, the Potency entry in experiment [3] and in experiment [10] was “inactive” each time.
As to `O=C(O)c1cc2cc(Cc3cccnc3)ccc2o1`, the result in experiment [7], in experiment [2] and in experiment [11] was inactive. Also, in [9], the Potency entry is “inactive”.
As for `C[C@@H]1C(=O)NC2=Nc3cccc(Cl)c3CN21`, the result in experiment [8], in experiment [1] and in experiment [2] was inactive. For the same molecule, in experiment [9], the Potency entry was “inactive”.
For `N[C@@H](Cc1cnc[nH]1)C(=O)O`, the result in experiment [8], in [1] and in [2] was inactive. In experiment [9], the Potency result was “inactive”.

The record behind these values is PubChem BioAssay (NCATS).
